According to PubChem BioAssay AID652054 (National Center for Advancing Translational Sciences (NCATS), 2013):
Out of some 360,000 compounds screened, about 9,100 (2.5%) were called active. Not shown: some 4% with an inconclusive outcome. Cut-off read from the data, not from the text of the source: active = max response below about -50%; inconclusive = no clear call, values can overlap the other calls; inactive = above that. The sample as a whole holds a higher share of actives than the screen did.

molecular target: D(3) dopamine receptor (Homo sapiens) (UniProt P35462); assay: qHTS of D3 Dopamine Receptor Antagonist: qHTS; conditions: D3R cells, DiscoveRx beta-arrestin luminescence, antagonist mode; stronger effect = lower value
Sequence (P35462 whole entry, looked up): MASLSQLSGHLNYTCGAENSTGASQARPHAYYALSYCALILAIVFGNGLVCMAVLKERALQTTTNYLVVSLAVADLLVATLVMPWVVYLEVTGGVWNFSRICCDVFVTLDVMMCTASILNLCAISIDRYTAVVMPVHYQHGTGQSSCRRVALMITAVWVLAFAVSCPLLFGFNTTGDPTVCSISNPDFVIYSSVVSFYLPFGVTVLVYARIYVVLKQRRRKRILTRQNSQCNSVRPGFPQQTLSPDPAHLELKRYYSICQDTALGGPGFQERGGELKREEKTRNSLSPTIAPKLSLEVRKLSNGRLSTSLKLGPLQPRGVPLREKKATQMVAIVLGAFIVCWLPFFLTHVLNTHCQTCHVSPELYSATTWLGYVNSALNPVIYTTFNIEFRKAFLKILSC
Summary of the method: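 Cells plated overnight at 1500 cells/well, then exposed to library compounds with dopamine controls for 90 minutes at 37 degrees C. DiscoveRx reagent added for 30–60 minutes at room temperature; luminescence read, quantitative HTS format.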
% is set by controls: 0 for no effect and ±100 for the full control effect.

Row | SMILES | max response, negative = inhibition
1 | COc1ccc(CN2C(=O)C(CC(=O)NCCCCc3ccccc3)CC(C(=O)N3CCOCC3)=C2C)cc1 (stereo not given) | 17.9% (inactive)
2 | Nc1ncnc2c1ncn2[C@@H]1O[C@H](C(=O)NCC(F)(F)F)[C@@H](O)[C@H]1O | 14.5% (inactive)
3 | COC(=O)C(Cc1c[nH]c2ccccc12)NC(=O)CCNC(=O)c1ccco1 (stereo not given) | 40% (inactive)
4 | N#Cc1ccc(OCC(=O)Nc2nc(-c3ccccn3)cs2)cc1 | -9.86% (inactive)
5 | CC1CN(C(=O)CCC(=O)NCc2cccnc2)c2ccccc2O1 (stereo not given) | -17.6% (inactive)
6 | O=C(c1ccc(-c2ccccc2)cc1)C1CCCN(C(=O)c2cncs2)C1 (stereo not given) | -57.7% (active)
7 | COc1ccc(Cl)cc1NC(=O)NCC1CCN(Cc2ccccc2F)CC1 | -85.7% (active)
8 | CN(Cc1ccccc1F)C(=O)C(Cc1ccccc1)NC(=O)c1ccccc1 (stereo not given) | 41.6% (inactive)
9 | Cn1c(=O)[nH]c(=O)c2c1nc(N1CCN(C(c3ccccc3)c3ccccc3)CC1)n2CCO | 6.48% (inactive)
10 | C=CCc1cc(C)ccc1OCCCn1ccnc1 | -3.51% (inactive)
11 | COc1ccc(NS(=O)(=O)c2ccc(Oc3c(C#N)cccc3C#N)cc2)cc1 | 0.938% (inactive)
12 | CCCCCNC(=O)C1C(=O)Nc2ccccc2C(=O)N1C(C)(C)C (stereo not given) | -19.2% (inactive)
13 | Cc1cc(=O)oc2cc(NC(=O)C3CC(=O)N(Cc4ccccc4)C3)ccc12 (stereo not given) | -60.6% (active)
14 | CN1CCC[C@@H]1CCO[C@](C)(c1ccccc1)c1ccc(Cl)cc1 | -107% (active)
15 | CC(Nc1nc(N2CCCC2)nc2ccccc12)c1ccccc1 (stereo not given) | -74.8% (active)
16 | COc1cccc(/C=C/C(=O)Nc2ccc3c(c2)OCCO3)c1 | -6.81% (inactive)
17 | OC(c1cc(Cl)cc(Cl)c1)c1ncc(-c2ccccc2C(F)(F)F)[nH]1 (stereo not given) | 2.77% (inactive)
18 | Cc1cc(C)c2nc(N(CCN(C)C)C(=O)/C=C/c3cccs3)sc2c1 | -2.22% (inactive)
19 | CC(=O)N(C1=C(Cl)C(=O)c2ccccc2C1=O)c1ccc(C(=O)O)cc1 | -17.6% (inactive)
20 | CN(C)CCNc1ccc(-c2n[nH]c(=O)c3ccccc23)cc1[N+](=O)[O-] | -21.7% (inactive)
21 | CC(=O)Nc1cc(-c2ccc(N3CCN(C)CC3)cc2)cn2c(-c3cccc(C(=O)N(C)C)c3)cnc12 | 9.1% (inactive)
22 | O=C(c1ccco1)N1CCN(CCOc2ccccc2)CC1 | -16.8% (inactive)
23 | COc1ccc(CN2C(=O)C(CC(=O)NCc3cccc4ccccc34)CC(C(=O)N3CCOCC3)=C2C)cc1 (stereo not given) | -2.29% (inactive)

Row | SMILES | max response, negative = inhibition
24 | COCCCNCC(=O)Nc1sc(C)c(C)c1C(=O)OC | -52.8% (active)
25 | CCOC(=O)N1CCC(Nc2c(NCCN3CCN(c4cccc(Cl)c4)CC3)c(=O)c2=O)CC1 | 0.472% (inactive)
26 | Cc1ccc(Sc2ccc(NC(=O)c3ccc(F)cc3)cc2C#N)cc1 | 0% (inactive)
27 | COC(=O)[C@]12CCCCC=C1N(Cc1cccc3ccccc13)C(=O)[C@H](CC(=O)N1CCOCC1)C2 | -10.3% (inactive)
28 | CCOc1ccccc1C(=O)NC1CC2CCCC(C1)N2Cc1ccccc1 (stereo not given) | -77.3% (active)
29 | CCN(CC)CCN(C(=O)c1cc(Cl)sc1Cl)c1nc2cc3c(cc2s1)OCO3 | -11.6% (inactive)
30 | O=C(NC(=S)N1CCc2ccccc21)c1ccco1 | -1.16% (inactive)
31 | O=C(CNC(=O)c1ccc2ccccc2c1)Nc1ncccc1O | 8.18% (inactive)
32 | CCCCc1c(-c2ccc(Br)cc2)ncn1CCc1ccccc1OC | 65.6% (inactive)
33 | NC(c1ccccc1)c1csc(NC(=O)Nc2cccc(C(F)(F)F)c2)n1 (stereo not given) | 18.1% (inactive)
34 | CC(C)N1C(=O)c2ccccc2NC(=O)C1C(=O)NCc1cccs1 (stereo not given) | -19.3% (inactive)
35 | CC1(C(=O)NS(=O)(=O)c2ccccc2)CCN1C(=O)C1CCCCC1 (stereo not given) | -29.5% (inactive)
36 | CC1(C(=O)NCc2ccc(F)c(F)c2)Cc2c(-c3ccc4c(c3)OCO4)ccnc2O1 (stereo not given) | 19.2% (inactive)
37 | C[C@H](NS(=O)(=O)c1ccc(Cl)cc1)C(=O)OCC(=O)N1CCOCC1 | -16.5% (inactive)
38 | C[C@H]1NS(=O)(=O)c2cc(Cl)ccc2O[C@@H]1c1ccccc1 | -18.7% (inactive)
39 | O=C(Nc1cc(Br)ccc1F)c1nc[nH]c1C(=O)NCc1ccccc1 | -14.4% (inactive)
40 | Cc1ccc2[nH]c(=O)c(CN3CCCCC3)c(-c3ccccc3)c2c1 | 16.1% (inactive)
41 | CCOC(=O)C1Sc2[nH]c(=O)sc2C(c2ccc(Cl)cc2)C1C(=O)OCC (stereo not given) | -67.4% (active)
42 | CC(NCc1nc2ccccc2n1C)C12CC3CC(CC(C3)C1)C2 (stereo not given) | -77.6% (active)
43 | OC(c1ccc(F)cc1)c1ncc(-c2cccc(C(F)(F)F)c2)[nH]1 (stereo not given) | 4.48% (inactive)
44 | CC1CCc2sc(C(=O)NCC(c3ccco3)N3CCCCC3)cc2C1 (stereo not given) | -82.1% (active)
45 | CC1=C(C(=O)N(C)C)CC(CC(=O)NCCc2ccccn2)C(=O)N1CCC1=CCCCC1 (stereo not given) | -22.1% (inactive)
46 | Oc1ccc2ccccc2c1N=Nc1nccs1 | -67.4% (active)

Row | SMILES | max response, negative = inhibition
47 | COc1ccc(OC)c(C(c2nnnn2C(C)(C)C)N2CCc3ccccc3C2)c1 (stereo not given) | -1.6% (inactive)
48 | CCC1CCCCN1C(=S)Nc1ccc(C(C)=O)cc1 (stereo not given) | 4% (inactive)
49 | CSCCC(C(=O)NC(C)(C)C)n1c(-c2ccccc2)nc2ccccc21 (stereo not given) | -15.5% (inactive)
50 | CC1CN(C(=O)CCC(=O)NCCCN2CCC(Cc3ccccc3)CC2)c2cc(Cl)ccc2O1 (stereo not given) | -69.6% (active)
51 | COc1cccc(-c2nc3nc(C)cc(C)n3c2NC2CCCCC2)c1 | -19.4% (inactive)
52 | O=C(CCN1CCCO1)N1CCCC(N2CCN(c3cccc(C(F)(F)F)c3)CC2)C1 (stereo not given) | -5.11% (inactive)
53 | CC1(C(=O)NCc2ccc3c(c2)OCO3)CCN1C(=O)Cc1cccs1 (stereo not given) | 27.8% (inactive)
54 | COCCCNc1ccn2nc(-c3ccc(CC(C)C)cc3)cc2n1 | 31.5% (inactive)
55 | Clc1cccc(Cc2c(-c3cccc(Cl)c3)nc3ccc(Cl)cn23)c1 | 33.1% (inactive)
56 | Cn1nccc1C(=O)N1CCCC(C(=O)c2ccc(Oc3ccccc3)cc2)C1 (stereo not given) | 22.9% (inactive)
57 | CC(=O)Nc1cc(-c2ccccc2N(C)C)cn2c(-c3ccc(F)c(Cl)c3)cnc12 | -55.6% (active)
58 | CC1(C)NC(=O)N(CC(=O)Nc2ccc(-c3ccccc3)cc2)C1=O | 16.4% (inactive)
59 | FC(F)(F)c1ccccc1Cc1c(-c2ccccc2)nc2c3ccccc3ccn12 | -14.4% (inactive)
60 | O=C(Nc1cccc2ccccc12)c1[nH]c(-c2ccccc2)c2c1C(=O)N(C1CC1)C2=O | 81% (inactive)
61 | CC(C)(C)OC(=O)N1CCN(C(=O)c2[nH]c(C(F)(F)F)nc2-c2ccccc2)CC1 | 11.8% (inactive)
62 | CCOC(=O)[C@]12CCC=C1N(Cc1cccc3ccccc13)C(=O)[C@H](CC(=O)NCc1cccc(C(F)(F)F)c1)C2 | 7.1% (inactive)
63 | CC1=NN(c2ccc(Cl)c(C(=O)O)c2)C(=O)/C1=C/c1ccc(-c2ccccc2[N+](=O)[O-])o1 | 8.21% (inactive)
64 | CC1(C)OC(=O)C2=C(C[C@@H](C3CC3)O[C@H]2CCc2cccc(Cl)c2)O1 | 12.7% (inactive)
65 | Cc1ccccc1Cn1c(C)c(C(=O)NCc2cccc(C(F)(F)F)c2)sc1=O | -29.9% (inactive)
66 | CC(=O)NCc1ccc(S(=O)(=O)NC2CCN(Cc3ccccc3)CC2)cc1 | -11.1% (inactive)
67 | CCc1nc2c(OCCOc3ccccc3)cccn2c1N(C)C(=O)c1ccc(OC)cc1 | -76.4% (active)
68 | CC(=O)c1ccc(Nc2nc(C(N)c3ccccc3Cl)cs2)cc1 (stereo not given) | 0% (inactive)
69 | CCN1CCN(c2ccc([N+](=O)[O-])cc2C(=O)c2ccc(Cl)cc2)CC1 | -55.6% (active)

Row | SMILES | max response, negative = inhibition
70 | CCOP(=O)(OCC)C(Cc1ccccc1)N=C(c1ccccc1)c1ccccc1 (stereo not given) | -6.96% (inactive)
71 | Cc1cc(C)nc(S/C=C/C(=O)c2ccccc2)n1 | -62.5% (active)
72 | O=C(NCc1nnc(SCC(=O)N2CCCCCC2)o1)c1ccc(F)cc1 | -15.6% (inactive)
73 | C[N+](C)(C)CCNC(=O)c1c[nH]c2ccccc12 | 0% (inactive)
74 | O=C(NC(=S)N1CCN(Cc2ccccc2)CC1)c1ccccc1 | -1.99% (inactive)
75 | CCOC(=O)[C@]12CCCC=C1N(CCC1=CCCCC1)C(=O)[C@H](CC(=O)NCCCCc1ccccc1)C2 | -12.8% (inactive)
76 | Nc1cc(OC(=O)c2ccccc2Br)nn1S(=O)(=O)c1ccccc1 | -73.2% (active)
77 | OC[C@@H]1CN(Cc2ccc(-c3ccccc3)cc2)C[C@H](n2cnc3c(NC4CCCC4)ncnc32)O1 | 36% (inactive)
78 | O=[N+]([O-])c1ccc(N=NNc2ccc([N+](=O)[O-])cc2)cc1 | -50.6% (active)
79 | Cc1cc(C)c(C#N)c(SCC(=O)Nc2ccccc2)n1 | -13.9% (inactive)
80 | CCOC(=O)N1CCN(S(=O)(=O)c2ccc(Br)cc2)CC1 | 8.1% (inactive)
81 | OCCC1CN(Cc2ccccc2-c2ccco2)CCN1Cc1ccsc1 (stereo not given) | -16.3% (inactive)
82 | O=C(NCCNc1ccc([N+](=O)[O-])cc1Cl)c1ccccc1F | -0.899% (inactive)
83 | Cc1ccc([N+](=O)[O-])cc1S(=O)(=O)N1CCCN(C)CC1 | -7.78% (inactive)
84 | O=C(NCC(F)(F)F)c1ccc(S(=O)(=O)NCCc2ccc3c(c2)OCCO3)cc1 | 18.6% (inactive)
85 | CCCCN(C=O)c1c(CC)nc2c(OCc3ccccc3C(=O)OC)cccn12 | -3.94% (inactive)
86 | CCCCn1nnnc1C1(C)CCC(=O)N1Cc1ccc(OC)c(OC)c1 (stereo not given) | 27.1% (inactive)
87 | Cc1nnc(OCC(=O)NCCC2=CCCCC2)c2ccccc12 | -80.1% (active)
88 | CCC(C(=O)Nc1c(C)cccc1C)n1c(-c2cc(C)cs2)nc2ccccc21 (stereo not given) | -4.88% (inactive)
89 | CCCCNC(=O)OC1CC2CC1[C@H]1CCCCN1C2=O (stereo not given in full) | 2.26% (inactive)
90 | CC(=O)Nc1cccc(-c2ccnc3c2CC(C)(C(=O)NCc2ccccc2)O3)c1 (stereo not given) | 0% (inactive)
